An excerpt weighted towards active compounds, which were near 4.6% of everything screened.
tim23-1 inh = inhibits growth of tim23-1 mutant yeast. S. cerevisiae tim23-1 growth, BacTiter-Glo luminescence, 24 h. inhibition, % at 20 µM. actives 1.3% (n = 330,000). AID 463212;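 active means growth inhibition of the mutant yeast at or above 50%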;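 further: temperature-sensitive mutant grown at 25 °C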
SKKanGAS inh = SKKanGAS growth inhibition. S. pyogenes SKKanGAS, kanamycin growth, BacTiter-Glo, 6 h. inhibition, % at 7.5 µM. actives 1.3% (n = 300,000). AID 1662;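 active means mean replicate score, as percent of positive control median, at least 50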;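 further: strain carries kanamycin resistance gene driven by streptokinase promoter and grows in 40 µg/ml kanamycin; loss of luminescence reflects streptokinase promoter inhibition or plain growth inhibition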
tim10-1 inh = inhibits growth of tim10-1 mutant yeast. S. cerevisiae tim10-1 ts strain growth, BacTiter-Glo, 24 h. inhibition, % at 20 µM. actives 2.2% (n = 330,000). AID 463190;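 active means inhibition of at least 40%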;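 further: mutant grown at 25 °C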
TIM10 inh = growth inhibitors of TIM10 yeast strain | S. cerevisiae TIM10 strain growth, BacTiter-Glo luminescence, 24 h | inhibition, % at 10 µM | actives 1.4% (n = 330,000);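 active means inhibition of 40% or more at the single tested concentration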;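 further: wild-type TIM10 isogenic control strain grown at permissive 25 °C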
NALP3 yeast inh = blocks the NALP3 inflammasome reconstituted in yeast; inhibition, % at 10 µM; Yeast reconstituted NLRP3/ASC/caspase-1, beta-gal luminescence, 24 h; actives 0.39% (n = 330,000);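 active means inhibition of 50% or more; inactive means inhibition below 50%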
A number is an active result; – = inactive; · = not tested or not shown.

SMILES | tim23-1 inh | SKKanGAS inh | tim10-1 inh | TIM10 inh | NALP3 yeast inh
Cc1ccc2nc(N/C(=N/S(=O)(=O)c3ccc(F)cc3)c3ccccc3)sc2c1 | – | 51.0 | – | – | –
Cc1cn(-c2cc(C(=O)Nc3ccc(C)c(NC(=O)C(=O)c4c[nH]c5ccccc45)c3)cc(C(F)(F)F)c2)cn1 | – | 68.2 | – | – | –
O=c1c2ccccc2nc2n1CCS2 | – | – | – | – | –
O=c1c2cc(Br)ccc2nc(-c2cccc(C(F)(F)F)c2)n1O | – | 111.1 | – | – | –
Cc1cccc(C(=O)N[C@H](C(=O)Nc2ccc3c(c2)OCO3)C(C)C)c1 | – | · | – | – | –
Cc1ccccc1OCCCc1c(C)n[nH]c1C | – | 64 | – | – | –
C/C(CC(=O)Nc1ccc(Cl)c(C(F)(F)F)c1)=N\NC(=O)c1cccc(O)c1 | – | – | – | – | –
O=c1c2cc(Cl)ccc2nc(-c2ccc(Cl)c(Cl)c2)n1O | – | 74.5 | – | – | –
CC[C@H]1OC(=O)[C@H](C)[C@@H](O[C@H]2C[C@@](C)(OC)[C@@H](O)[C@H](C)O2)[C@H](C)[C@@H](O[C@@H]2O[C@H](C)C[C@H](N(C)C)[C@H]2O)[C@](C)(OC)C[C@@H](C)C(=O)[C@H](C)[C@@H](O)[C@]1(C)O | – | 104.4 | – | – | –
CCC(C(=O)N1CCC(N2CCCCC2)CC1)n1nc(C)c2sc3ccccc3c2c1=O (configuration not stated) | – | 53 | – | – | –
O=C(COc1cc(F)ccc1[N+](=O)[O-])NCC1CCCO1 (configuration not stated) | – | · | – | – | –
COc1ccccc1N(CC(=O)N/N=C(\C)c1ccc(F)cc1)S(=O)(=O)c1ccccc1 | – | · | – | – | –
COc1ccc(CC(=O)OCC(=O)Nc2cc(Cl)ccc2C)cc1 | – | · | – | – | –
COc1ccc(NC(=S)Nc2ccc(C)c(S(=O)(=O)N3CCCCC3)c2)cc1 | – | – | – | – | –
CCC[C@@H]1C[C@@H](C(=O)N[C@@H](C2O[C@H](SC)[C@H](O)[C@@H](O)[C@H]2O)[C@H](C)Cl)N(C)C1 (some centres not stated) | – | 104 | – | – | –
COc1ccc(-c2nc(N)nc(C(F)(F)F)c2-c2cscn2)c(O)c1 | – | – | – | – | –
O=C(Nc1nc(-c2ccc3c(c2)OCCO3)cs1)c1ccco1 | – | 56 | – | – | –
C/C(CC(=O)Nc1ccc(C)c(Cl)c1)=N\NC(=O)Cc1ccccc1 | – | – | – | – | –
Cc1ccc(CNC(=S)Nc2ccc(NS(=O)(=O)c3ccc(C)cc3)cc2)cc1 | – | 56 | – | – | –
Cc1nc2ccccn2c1C(=O)N/N=C/c1ccccc1 | – | – | – | – | –
O=S(=O)(c1ccccc1)N1CCN(Cc2cccc(Br)c2)CC1 | – | – | – | – | –
CC(C)Cn1c(-c2ccc(Br)cc2)c[nH]c1=S | – | – | – | – | –
Cc1ccc(NC(=O)c2cc(N3C(=O)C=CC3=O)ccc2N2CCOCC2)cc1Cl | · | 61 | · | · | ·
Oc1c(Cl)cc(Cl)cc1C(C#Cc1ccccc1)N1CCOCC1 (configuration not stated) | – | 90 | – | – | –
Cn1ncc([N+](=O)[O-])c1C(=O)Nc1ccc(-c2ccccc2)cc1 | – | – | – | – | –
SMILES | tim23-1 inh | SKKanGAS inh | tim10-1 inh | TIM10 inh | NALP3 yeast inh
CCN1CCN(C(=O)c2cc(-c3ccc(Cl)s3)nc3ccccc23)CC1 | – | – | – | – | –
Clc1ccc(-c2csc(Nc3ccccc3)[n+]2Cc2ccco2)c(Cl)c1 | · | 79 | · | · | ·
N/C(=N\OC(=O)/C=C/c1ccccc1)c1ccncc1 | – | – | – | – | –
Nc1cccc2c1C(=O)N(C(=O)/C=C/c1cccc(Br)c1)C2=O | · | – | · | · | ·
COc1cc([N+](=O)[O-])cc(/C=N/NC(=O)c2cccnc2)c1O | – | 88 | – | – | –
CC(/C=C/C=C/c1ccccc1)=N/NC(=O)c1ccc2c(c1)OCCO2 | – | 61 | – | – | –
N#C/C(=C(/O)c1ccc([N+](=O)[O-])o1)c1nc2ccccc2[nH]1 | – | 72 | – | – | –
